Source: PubChem BioAssay (Tox21)
Results filed as inconclusive are left out. Active and inactive are the calls of the source. The call rests on the fitted dose curve; in most records, active means well fitted activation curve with a large enough effect in the repeat runs; inconclusive means weak or mixed curves; inactive means flat fitted curve, though single readings scatter.

Test: A CellTox Green Cytotoxicity Assay to monitor cytotoxicity in HepG2 cells - 24 hour (AID 1224878); further: nearly all actives have a fitted effect of over 45% in size
Settings: CellTox Green fluorescence; series mostly up to 76.8 µM
Description: National Center for Advancing Translational Sciences [NCATS]
NIH Chemical Genomics Center [NCGC]
U.S. Environmental Protection Agency [EPA]
National Institutes of Environmental Health Sciences [NIEHS]
National Toxicology Program [NTP]
Cell-based models are critical for drug discovery. Determining the natural cytotoxic effects resulting from test compounds is an essential research activity. A CellTox Green Cytotoxicity Assay to monitor cytotoxicity in real time of continues cell culture during 40 hours of the compound treatment was used to screen Tox21 10K library compounds in HepG2 cells. CellTox Green Cytotoxicity Assay is a nonlytic, homogeneous, biofluorescent method to measure cytotoxicity in cell culture after experimental manipulation. The assay system uses a proprietary asymmetric cyanine dye that is excluded from viable cells but preferentially stains the dead cell's DNA. […] Viable cells produce no appreciable increases in fluorescence. Therefore, the fluorescence signal produced by the binding interaction with dead cell DNA is proportional to cytotoxicity.
The mixture of HepG2 cell suspension and reagents were dispensed at 600cells/6 ul/well in 1536-well tissue culture treated black solid bottom plates using a Multidrop dispenser. After the assay plates were incubated at a 37 C/5% CO2 incubator for 5 hours, 23 nL of compounds dissolved in DMSO, positive and negative controls was transferred to the assay plate by a pintool work station. The plates were incubated at 37 C for 40 hours. The fluorescence intensity were measured at 0h, 8h, 16h, 24h, 32h and 40h time points using ViewLux plate reader during compound treatment.

Question: With `OCCc1ccccn1` as the compound, how does the outcome read?
Answer: Its outcome is “inactive”.

Question: Which outcome does the source give for `CC(C)CC(C)(N)C#N` (stereo not given) here?
Answer: Its outcome is “inactive”.

Question: Which outcome does the source give for `CC(=O)N[C@H]1[C@H]([C@H](O)[C@H](O)CO)OC(C(=O)O)=C[C@@H]1N=C(N)N` here?
Answer: The outcome was “inactive”.

Question: Which outcome does the source give for `Cc1nc(C2CCCCC2)c(-c2ccc(S(N)(=O)=O)c(F)c2)o1` here?
Answer: The outcome was “inactive”.

Question: Which outcome does the source give for `CCCCCC(C)N` (stereo not given) here?
Answer: Its outcome is “inactive”.

Question: With `NCCCC(N)(C(=O)O)C(F)F` (stereo not given) as the compound, how does the outcome read?
Answer: The outcome was “inactive”.

Question: With `CC(C(=O)O)c1cccc(Oc2ccccc2)c1` (stereo not given) as the compound, how does the outcome read?
Answer: The outcome was “inactive”.

Question: For `C=CCCC(=O)O`, which outcome is on record?
Answer: Its outcome is “inactive”.

Question: Which outcome does the source give for `O=C(O)CC(C(=O)O)S(=O)(=O)O` (stereo not given) here?
Answer: The outcome was “inactive”.

Question: With `CCN(C=O)CC` as the compound, how does the outcome read?
Answer: Its outcome is “inactive”.

Question: Which outcome does the source give for `CC(=O)Oc1cccc(C)c1` here?
Answer: The outcome was “inactive”.

Question: For `CCCCCCC1CCC(=O)O1` (stereo not given), which outcome is on record?
Answer: Its outcome is “inactive”.

Question: For `Clc1cc(Cl)cc(Cl)c1`, which outcome is on record?
Answer: Its outcome is “inactive”.

Question: With `CCOc1ccccc1OCC` as the compound, how does the outcome read?
Answer: Its outcome is “inactive”.

Question: For `CCN(Cc1ccccc1)c1ccccc1`, which outcome is on record?
Answer: The outcome was “inactive”.

Question: With `CC(C)NNC(=O)c1ccncc1` as the compound, how does the outcome read?
Answer: Its outcome is “inactive”.

Question: For `CCOC(=O)COC(=O)c1ccccc1C(=O)OCC`, which outcome is on record?
Answer: Its outcome is “inactive”.

Question: For `NC(=O)N1c2ccccc2CC(=O)c2ccccc21`, which outcome is on record?
Answer: The outcome was “inactive”.

Question: With `C=COC(=O)C(C)(CC)CCC(C)C` (stereo not given) as the compound, how does the outcome read?
Answer: Its outcome is “inactive”.

Question: With `CC(C)=CCC/C(C)=C/C#N` as the compound, how does the outcome read?
Answer: Its outcome is “inactive”.

Question: With `O=C(O)c1cc(C(=O)O)cc(C(=O)O)c1` as the compound, how does the outcome read?
Answer: Its outcome is “inactive”.

Question: For `CN1CCC(=C2c3ccccc3CCc3cccnc32)CC1`, which outcome is on record?
Answer: The outcome was “inactive”.

Question: For `CCCn1cc[n+](C)c1C`, which outcome is on record?
Answer: Its outcome is “inactive”.

Question: With `O=S(=O)(O)c1cccc2c(S(=O)(=O)O)cccc12` as the compound, how does the outcome read?
Answer: Its outcome is “inactive”.

Question: Which outcome does the source give for `CCCc1ncc(C[n+]2ccccc2C)c(N)n1` here?
Answer: The outcome was “inactive”.

Question: With `O=C1NC(=O)C2CC=CCC12` (stereo not given) as the compound, how does the outcome read?
Answer: Its outcome is “inactive”.

Question: Which outcome does the source give for `CC(CC=O)CC(C)(C)C` (stereo not given) here?
Answer: Its outcome is “inactive”.

Question: Which outcome does the source give for `Clc1cc(Cl)c(Cl)nc1Cl` here?
Answer: Its outcome is “inactive”.

Question: Which outcome does the source give for `CCCO[Si](OCCC)(OCCC)OCCC` here?
Answer: The outcome was “inactive”.

Question: Which outcome does the source give for `OCCCCCO` here?
Answer: Its outcome is “inactive”.

Question: Which outcome does the source give for `CC(=O)N1C[C@H](O)C[C@H]1C(=O)O` here?
Answer: Its outcome is “inactive”.

Question: With `CC(C)(C)OC(=O)c1cccc(N)c1` as the compound, how does the outcome read?
Answer: The outcome was “inactive”.

Question: For `CCC(C)(CN(C)C)OC(=O)c1ccccc1` (stereo not given), which outcome is on record?
Answer: The outcome was “inactive”.

Question: With `[K+]` as the compound, how does the outcome read?
Answer: Its outcome is “inactive”.

Question: Which outcome does the source give for `CC1=CCC(O)(C(C)C)CC1` (stereo not given) here?
Answer: The outcome was “inactive”.

Question: For `CCN[C@H]1C[C@H](C)S(=O)(=O)c2sc(S(N)(=O)=O)cc21`, which outcome is on record?
Answer: The outcome was “inactive”.

Question: With `COc1cc2c(cc1OC)-c1cc3ccc(OC)c(OC)c3c[n+]1CC2` as the compound, how does the outcome read?
Answer: Its outcome is “inactive”.

Question: Which outcome does the source give for `Nc1ccn([C@@H]2O[C@H](CO)[C@@H](O)[C@@H]2O)c(=O)n1` here?
Answer: The outcome was “inactive”.

Question: For `CNC(=O)Nc1ccc(Cl)c(Cl)c1`, which outcome is on record?
Answer: Its outcome is “inactive”.

Question: For `O=S(=O)(O)c1cc(O)c(O)c(S(=O)(=O)O)c1`, which outcome is on record?
Answer: The outcome was “inactive”.
